{"source": "PubChem BioAssay AID1009", "about": "(NMMLSC, 2008)", "note": "About 200 (0.11%) of roughly 190,000 compounds were called active. No stated cut-off is given here; in the data, active means inhibition above about 40%. Many of the other results were omitted from the sample, so actives are more common in it than they were.", "data": [{"biological_target": "Induced myeloid leukemia cell differentiation protein Mcl-1 (Homo sapiens) (UniProt Q07820)", "sequence (Q07820 whole entry, looked up)": "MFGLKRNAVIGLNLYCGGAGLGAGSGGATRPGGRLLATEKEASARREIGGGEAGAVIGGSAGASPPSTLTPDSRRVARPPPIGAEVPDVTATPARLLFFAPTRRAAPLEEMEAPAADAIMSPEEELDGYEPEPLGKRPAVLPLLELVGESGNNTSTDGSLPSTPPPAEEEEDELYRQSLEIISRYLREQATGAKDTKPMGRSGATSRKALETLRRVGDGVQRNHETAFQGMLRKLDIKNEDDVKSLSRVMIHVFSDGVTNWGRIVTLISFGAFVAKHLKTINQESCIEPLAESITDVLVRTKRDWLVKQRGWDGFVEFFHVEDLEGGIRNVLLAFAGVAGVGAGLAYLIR", "assay": "inhibitors of Bim peptide binding to Mcl-1, primary screen, biochemical, bead-based flow cytometry, multiplex (AID 1009);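 further: 0% = no compound tracer wells and 100% = peptide blocker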", "conditions": "Bim peptide-Mcl-1 binding, at 10 µM, hits give high values", "values": [{"smiles": "O=C(c1ccc(F)cc1)N1CCC(n2nnc3ccccc32)CC1", "inhibition": "-2% (inactive)"}, {"smiles": "Cc1ccc(C(=O)COC(=O)c2cccc(N3C(=O)c4c(C)nc5ccccc5c4C3=O)c2)cc1C", "inhibition": "-5% (inactive)"}, {"smiles": "COc1ccc(CN(C)C(=S)Nc2ccc(Cl)cc2Cl)cc1", "inhibition": "1% (inactive)"}, {"smiles": "CN(CC(=O)NC1CCCC1)S(=O)(=O)c1cnc[nH]1", "inhibition": "-8% (inactive)"}, {"smiles": "Cc1ccc(C(=O)NC(=S)Nc2ccc3[nH]c(=O)[nH]c3c2)cc1C", "inhibition": "-2% (inactive)"}, {"smiles": "O=C(CCN1C(=O)c2ccccc2C1=O)C1=NN[C@@H]2C(=O)N(c3ccc(F)cc3)C(=O)[C@H]12", "inhibition": "-3% (inactive)"}, {"smiles": "CCCNC(=O)OC[C@H]1O[C@H](CCO/N=C/[C@@H](NS(=O)(=O)c2ccc(C)cc2)[C@H](C)/C=C/CC(=O)OC)C=C[C@@H]1Oc1ccc(OC)cc1", "inhibition": "-2% (inactive)"}, {"smiles": "COc1cccc(NC(=O)C(Sc2nc3ccccc3c(=O)n2CC(C)C)c2ccccc2)c1", "note": "(stereo not given)", "inhibition": "-1% (inactive)"}, {"smiles": "Oc1ccc(-c2nncn2-c2ccccc2)cc1", "inhibition": "0% (inactive)"}, {"smiles": "COc1ccc(N(CC(=O)Nc2ccc(C)cc2C)S(=O)(=O)c2ccccc2[N+](=O)[O-])c(OC)c1", "inhibition": "4% (inactive)"}, {"smiles": "Cc1c(Cc2ccccc2)c(=O)oc2cc(OCC(N)=O)ccc12", "inhibition": "0% (inactive)"}, {"smiles": "CSc1nc2nc(-c3cccc(C(F)(F)F)c3)ccn2n1", "inhibition": "5% (inactive)"}, {"smiles": "CN(C)c1ccc(/C=N\\S(=O)(=O)c2ccccc2)cc1", "inhibition": "-6% (inactive)"}, {"smiles": "CCOC(=O)c1cc2c(nc1NC(=S)Nc1ccccc1)CC(C)(CC)OC2", "note": "(stereo not given)", "inhibition": "-5% (inactive)"}, {"smiles": "CCN1CCN(C(=O)CN(C)S(=O)(=O)c2ccc3ccccc3c2)CC1", "inhibition": "0% (inactive)"}, {"smiles": "Cc1nc2cc(NCc3cccs3)ccc2n1C", "inhibition": "-1% (inactive)"}, {"smiles": "Cc1ccc(S(=O)(=O)NCC(=O)OCC(=O)N2CCc3ccccc32)cc1", "inhibition": "-6% (inactive)"}, {"smiles": "COc1ccc(/C=N/OCC(=O)N(Cc2ccccc2)c2ccccc2C(=O)O)cc1", "inhibition": "-1% (inactive)"}, {"smiles": "CC1(C)CN(c2ccc(-c3ccnc4ncnn34)cc2)C1=O", "inhibition": "-1% (inactive)"}, {"smiles": "CC1CCC(C(C)C)C(=O)/C1=C\\c1ccc(NC(=O)CCC(=O)O)cc1", "note": "(stereo not given)", "inhibition": "0% (inactive)"}, {"smiles": "CC1(C)CC(=O)C(CC(=O)N2CCC(Cc3ccccc3)CC2)C(=O)C1", "inhibition": "1% (inactive)"}, {"smiles": "CCCc1nc2c([nH]1)C(c1cccnc1)C(C#N)=C(N)O2", "note": "(stereo not given)", "inhibition": "-3% (inactive)"}, {"smiles": "CCCOc1ccc(Cn2ccnc2)cc1[N+](=O)[O-]", "inhibition": "-1% (inactive)"}, {"smiles": "CCc1c(SCCC(=O)O)nc2ccccc2c1C", "inhibition": "-1% (inactive)"}, {"smiles": "CC(=O)N1CCN(S(=O)(=O)c2c(F)cc(F)c(Cl)c2F)CC1", "inhibition": "-1% (inactive)"}, {"smiles": "COc1ccc(Cl)cc1N(CC(=O)N/N=C/c1ccc(OCC(N)=O)cc1)S(C)(=O)=O", "inhibition": "1% (inactive)"}, {"smiles": "CN1CCN(CC#CCC2(O)c3ccccc3-c3ccccc32)CC1", "inhibition": "-1% (inactive)"}, {"smiles": "CC(=O)Nc1ccc(NC(=S)NC(=O)c2ccc([N+](=O)[O-])c(C)c2)cc1", "inhibition": "2% (inactive)"}, {"smiles": "Cc1ccc(OCC(=O)NNC(=S)NCc2ccccc2)cc1", "inhibition": "0% (inactive)"}, {"smiles": "COCCNC(=O)NC(=O)COC(=O)C1(c2ccc(Cl)cc2)CC1", "inhibition": "0% (inactive)"}, {"smiles": "O=C(/C=C/c1cnc2ccccc2n1)NC1CCCCCC1", "inhibition": "-22% (inactive)"}, {"smiles": "CC1(C)CC(=O)C(C2c3ccccc3S(=O)(=O)c3ccccc32)C(=O)C1", "inhibition": "-1% (inactive)"}, {"smiles": "COc1ccc(-n2c(C)cc(C(=O)COC(=O)c3cc(OC)c(OC)cc3NC(=O)c3cccs3)c2C)cc1", "inhibition": "-5% (inactive)"}, {"smiles": "COc1ccc(-c2ccc(CNCCCN3CCOCC3)o2)cc1Cl", "inhibition": "2% (inactive)"}, {"smiles": "O=C(CCN1C(=O)c2ccncc2C1=O)Nc1cc(F)ccc1F", "inhibition": "0% (inactive)"}, {"smiles": "CC(C)N(C)C(=O)CCc1nnc(CCc2c[nH]c3ccccc23)o1", "inhibition": "-3% (inactive)"}, {"smiles": "Nc1[nH][nH]c(=O)c1N=Nc1ccc2c(c1)OCO2", "inhibition": "0% (inactive)"}, {"smiles": "COc1cccc(NC(=O)CS(=O)(=O)c2cn(CC(=O)N3CCOCC3)c3ccccc23)c1", "inhibition": "1% (inactive)"}, {"smiles": "CCOC(=O)c1c(-c2cccc(N)c2)cn2ccccc12", "inhibition": "0% (inactive)"}, {"smiles": "COc1ccc(Cl)cc1NC(=O)COC(=O)C(CC(C)C)N1C(=O)C2CC=CCC2C1=O", "note": "(stereo not given)", "inhibition": "-1% (inactive)"}, {"smiles": "O=C(O)Cc1ccc(NCc2ccccc2Cl)cc1", "inhibition": "-2% (inactive)"}, {"smiles": "COc1ccc(CC(NC(C)=O)C(=O)NC2CCN(C(=O)C3CC3)CC2)cc1OC", "note": "(stereo not given)", "inhibition": "1% (inactive)"}, {"smiles": "COc1ccccc1CNS(=O)(=O)c1ccc(C)cc1", "inhibition": "-2% (inactive)"}, {"smiles": "COc1cccc(CNC(=O)c2n[nH]c3ccccc23)c1", "inhibition": "0% (inactive)"}, {"smiles": "CCOc1cccc(/C=C/c2ccc3ccccc3n2)c1OC(C)=O", "inhibition": "0% (inactive)"}]}]}
